Rows were chosen to be rich in hits. Some 6.6% of all compounds tested hit in one or more screens of this group.
KB-V1 cytotox: qHTS assay for MDR1-selective chemotherapeutics: Primary screen using the drug-selected MDR subline cells KB-V1; KB-V1 MDR cells viability, CellTiter-Glo, 72 h; Potency, µM (doses to about 46.1 µM), usual class: cytotoxic; hit rate 3.4% among 400,000; AID 1347076, 2019; also: % is scaled to controls: 0 for no effect and ±100 for the full control effect; nearly all actives have a fitted effect of over 60% in size
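KB-V1 MDR subline cells in DMEM (phenol-red free, 10% FBS) exposed to compounds in qHTS concentration series for 72 h at 37 degrees C. Viability read by CellTiter-Glo luminescence; concentration-effect curves fitted after normalization and correction.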
TGFb inhibitor: qHTS for Inhibitors of TGF-b. HepG2 CAGA-GFP TGF-b/SMAD3 reporter, GFP fluorescence, 18 h; TGF-beta stimulated, 500 pg/mL final. Potency, µM (series often up to 46.1 µM), without a hit: at the highest dose activity, negative = inhibition, usual class: inhibitors. hit rate 1.2% among 410,000; also: % is scaled to controls: 0 for no effect and ±100 for the full control effect; nearly all actives have a fitted effect of over 65% in size
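Smad-responsive CAGA-GFP expression was quantified in HEPG2 cells exposed to compounds and 500 pg/mL final TGF-beta for 18 h at 37 degrees C; unstimulated wells defined full inhibition.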
HepG2 viability: qHTS for Inhibitors of TGF-b: Cytotox Counterscreen. HepG2 CAGA-GFP viability, ATP luminescence, 18 h. Potency, µM (titrated, usually from 46.1 µM), inactives show top-dose activity change, negative = cytotoxicity, hits mostly cytotoxic. hit rate 0.76% among 410,000. AID 588856, 2011
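HepG2 CAGA-GFP cells (1000/well, DMEM with 1% FBS) received compound, then TGF-beta at 500 pg/mL final, and were incubated 18 hours at 37 degrees C. Viability was read by CellTiter-Glo luminescence. Media-only wells were set as complete cell-killing and DMSO as no toxicity.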
KB-3-1 cytotox: qHTS assay for MDR1-selective chemotherapeutics: Primary screen using the parental adenocarcinoma cell KB-3-1; hit rate 1.4% among 400,000; KB-3-1 viability, CellTiter-Glo ATP luminescence, 72 h; Potency, µM (titrated, usually from 46.1 µM), hits mostly cytotoxic; AID 1347075, 2019; also: % is scaled to controls: 0 for no effect and ±100 for the full control effect; nearly all actives have a fitted effect of over 60% in size
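72 h, 37 °C compound treatment of KB-3-1 parental cells; CellTiter-Glo added, 10 min, luminescence read. Data corrected against DMSO-only plates and normalized before curve fitting.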
HT1080NT lethal: qHTS for induction of synthetic lethality in tumor cells producing 2HG: qHTS for the HT-1080-NT fibrosarcoma cell line; Potency, µM (titrated, usually from 46.1 µM), inactives show at the top dose activity, negative = less viability, most hits filed as cytotoxic; hit rate 1.6% among 360,000; HT-1080-NT fibrosarcoma viability, CellTiter-Glo ATP luminescence, 48 h; AID 686970, 2013;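 also: NT is the 2HG producing partner of a matched IDH1 knockdown line; 0% = DMSO-treated cells and -100% = media-only wells without cells; nearly all actives have a fitted effect of over 55% in size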
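HT-1080-NT fibrosarcoma cells (2HG-overproducing), 750 cells/well in RPMI with 5% FBS, dosed after 2 h and incubated 48 h at 37C. CellTiter-Glo luminescence normalized to DMSO and no-cell wells; concentration-response curves fitted and classed.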
HT1080 IDH1KD tx: qHTS for induction of synthetic lethality in tumor cells producing 2HG: qHTS for the HT-1080-IDH1KD cell line. HT-1080 IDH1 knockdown viability, ATP luminescence, 48 h. Potency, µM (series often up to 46.1 µM), for inactives: at the top dose activity, negative = toxicity, hits mostly cytotoxic. hit rate 2% among 360,000. AID 686971, 2013;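 also: 0% = DMSO wells and -100% = cell-free medium wells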
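Knockdown cells (IDH1KD HT-1080) received compounds 2 h after plating at 750 cells/well and were kept 48 h at 37 °C in 5% FBS RPMI. A CellTiter-Glo luminescence read gave % activity for curve fitting.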
* = called active by the depositor; i = inactive; u = inconclusive; x = no result shown. Calls follow the shape of the dose curve; as a rule, active = well fitted curve in the direction sought with a large enough effect; inconclusive = small, poorly fitted or top-dose-only effect, or another doubt; inactive = no such curve, though single readings can be large; an effect the other way counts as inactive or inconclusive. Potency is read from the fitted curve at half-maximal effect.

SMILES	KB-V1 cytotox	TGFb inhibitor	HepG2 viability	KB-3-1 cytotox	HT1080NT lethal	HT1080 IDH1KD tx
CCn1c(=NC(=O)C2COc3ccccc3O2)sc2c(OC)ccc(OC)c21 (configuration not stated)	9.2µM*	1%	16%	i	u	4%
Cc1ccc(-c2noc(-c3ccc(NCc4ccco4)c([N+](=O)[O-])c3)n2)cc1	i	-29%	0%	i	x	x
CCOc1cc(CNc2ccc3c(c2)OCCO3)cc(Br)c1OC	2.1µM*	u	-17%	1.6µM*	2.3µM*	1.5µM*
COCCOC(=O)c1[nH]c2c(c1C)C(=O)CC(c1cc(OC)ccc1OC)C2 (configuration not stated)	u	-25%	-23%	8.2µM*	12µM*	12µM*
C/C(=N\NC(N)=O)c1cccc(Cl)c1	u	1%	1%	i	0%	-2%
COc1ccc(C(=O)Nc2ccc(NC(=O)c3cccc(OC)c3)cn2)cc1	i	u	-23%	i	21µM*	u
CCOc1ccccc1NC(=O)N1CC(C)Oc2ccc(Cl)cc21 (configuration not stated)	x	-16%	-8%	x	x	x
C=CCSC(=C(C#N)C#N)c1cc2c([nH]1)CCCC2	u	u	-97%	18µM*	16µM*	16µM*
COCC(=O)N/N=C\c1ccc(OC/C=C/c2ccccc2)c(OC)c1	12µM*	u	-7%	i	-11%	-17%
CC(C)(C)NC(=O)CON=C1c2ccccc2-c2ccccc21	16µM*	u	10%	i	-1%	-1%
CC1=Nc2cc(C(=O)NCCc3ccc(Cl)cc3)ccc2Sc2ccc(C)cc21	x	8.9µM*	-17%	x	x	x
COc1ccc(Br)cc1CN1CCN(Cc2c[nH]c3ccccc23)CC1	u	u	-97%	i	u	21µM*
Cc1cc(C(=O)Nc2nc3c(s2)CCCC3)cs1	i	-3%	-7%	i	6.3µM*	u
O=C1NC(c2cccc3ccccc23)Nc2ccc(Cl)cc21 (configuration not stated)	0.23µM*	4µM*	-6%	0.18µM*	0.58µM*	0.52µM*
N#CCc1c(C#N)c(N)nc(N2CCN(Cc3ccc4c(c3)OCO4)CC2)c1C#N	21µM*	8%	-3%	u	-3%	-18%
Cn1ccc2c(OCC(=O)NCc3ccccc3Cl)cccc2c1=O	i	13%	-16%	i	x	x
CCOC(=O)C1CCC(CN(Cc2ccc(Cl)cc2)S(=O)(=O)c2cc(Cl)cc(Cl)c2)CC1 (configuration not stated)	i	22%	1%	u	x	x
Cc1c(C(=O)OCC2CCCO2)[nH]c2c1C(=O)CC(c1ccco1)C2 (configuration not stated)	4.1µM*	-3%	-25%	3.3µM*	u	2.9µM*
COc1ccc(CNc2nc(SCc3ccc(Cl)cc3)nc3ccccc23)cc1	x	0%	3%	x	x	x
CCc1cccc(NC(=O)C(c2ccccc2)N2Cc3ccccc3C2=O)c1 (configuration not stated)	x	6%	-11%	x	x	x
COc1cc(Cl)c(C)cc1Nc1nc2ccccc2c2nnc(C)n12	i	5%	2%	i	x	x
Cn1c(=O)c2c(ncn2CCCc2ccccc2)n(C)c1=O	15µM*	22%	-1%	u	-1%	0%
COc1ccc(O)c(CN2CC3CCC(CC3)C2)c1	i	-6%	-20%	i	8%	7%
COc1ccccc1-c1cc(C(F)(F)F)nc(N2CCCC2)n1	i	-21%	-14%	i	1%	5%
CCOC(=O)C1(CCOc2ccccc2)CCN(Cc2ccc(OC)c(COC)c2)CC1	u	u	-34%	u	u	13µM*
SMILES	KB-V1 cytotox	TGFb inhibitor	HepG2 viability	KB-3-1 cytotox	HT1080NT lethal	HT1080 IDH1KD tx
COc1ccc(OCCCCn2c(C3CC(=O)N(c4cccc(Cl)c4)C3)nc3ccccc32)cc1 (configuration not stated)	i	u	-10%	i	x	x
CCCC[C@H]1CCCO[C@@](C(=O)NCc2ccc(C)o2)(C(F)(F)F)C1	x	-6%	-11%	x	x	x
CC(=O)OCC1OC(n2cc(F)c(=O)[nH]c2=O)C(OC(C)=O)C1OC(C)=O (configuration not stated)	i	u	-9%	i	3%	u
O=C1NCCc2c1[nH]c1ccc([N+](=O)[O-])cc21	0.92µM*	13%	-81%	1.6µM*	-13%	u
COc1ccc(NC(=S)Nc2ccc(C)c(Cl)c2)cc1OC	i	-17%	7%	i	-10%	12%
Cc1c(Cl)cccc1-n1ncc(C(=O)NC2CCCC2)c1C1CCN(C(=O)OC(C)(C)C)CC1	i	-19%	-17%	i	x	x
COc1ccccc1NC(=O)CN(c1ccccc1)S(=O)(=O)c1ccccc1	u	0%	-13%	i	-2%	-16%
CCNC(=O)C1CCCN(C(=O)c2cccc(C(F)(F)F)c2)CC1 (configuration not stated)	i	2%	-3%	i	19%	2%
CCn1ccc2cc(S(=O)(=O)N3CCCN(C(=O)Nc4ccc(C)c(F)c4)CC3)ccc21	u	u	-1%	u	x	x
c1ccc2c(CCNc3ncnc4nc[nH]c34)cccc2c1	i	-7%	-39%	18µM*	1%	-15%
Nc1nc2ccc(Cl)cc2cc1C(=O)NCCc1c[nH]c2ccccc12	i	x	x	9.2µM*	u	u
CCc1cccc(C)c1NC(=O)CN(C)S(=O)(=O)c1cccc2nsnc12	i	u	-16%	i	x	x
Cc1cccc(NC(=O)CNC(=O)COc2ccc(C(=O)c3ccc(F)cc3)cc2)c1C	u	-9%	-4%	6.5µM*	3%	0%
Cc1ccc(C(=O)Nc2ccc(S(=O)(=O)N3CCOCC3)cc2)cc1	i	0%	1%	i	-11%	-3%
CCOC(=O)c1c(CSC(=N)N)n(-c2ccc(C)cc2)c2cc(Br)c(OC(C)=O)cc12	i	22µM*	11µM*	i	-13%	-27%

Bioassay records: PubChem, National Center for Advancing Translational Sciences (NCATS)
